Experimental data reported in PubChem BioAssay (NCATS).
Records with an inconclusive call do not appear. Unmarked numbers belong to inactive results. Active and inactive are the calls of the source. Calls follow the shape of the dose curve; as a rule, active = well fitted curve in the direction sought with a large enough effect; inconclusive = small, poorly fitted or top-dose-only effect, or another doubt; inactive = no such curve, though single readings can be large; an effect the other way counts as inactive or inconclusive.

Test: qHTS of pediatric cancer cell lines to identify multiple opportunities for drug repurposing: Primary screen for SK-N-MC cells (AID 1347093)
Conditions: SK-N-MC viability, CellTiter-Glo luminescence, 48 h; series mostly up to 46 µM; activity change, negative = cytotoxic: at the top concentration
In short: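 Metabolically active cells were quantified by ATP-dependent luminescence (CellTiter-Glo, 15 min at room temperature) following 48 h treatment. Cells had been plated at 500-1,000 per well and settled for 5 h beforehand.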
Potency is read from the fitted curve at half-maximal effect.

Structure (SMILES)	Potency
CC(C)=CCCC(C)=CCCC(C)=CCSc1ccccc1C(=O)O	0.743 µM (active)
COc1cc(OC2CCN(C)CC2)ccc1Nc1ncc2c(n1)n(C1CCCC1)c(=O)n2C	3.32 µM (active)
Fc1cc(-c2cccc3ncc(-c4cnn(C5CCNCC5)c4)nc23)cc(F)c1CN1CCOCC1	14.8 µM (active)
Cn1cc(-c2ccncc2)c(-c2ccc(OCc3ccc4ccccc4n3)cc2)n1	9.35 µM (active)
COC(=O)[C@]12CCC(C)(C)C[C@@H]1[C@@H]1C(=O)C=C3[C@@]4(C)C=C(C#N)C(=O)C(C)(C)[C@@H]4CC[C@@]3(C)[C@]1(C)CC2	0.372 µM (active)
N#CCNC(=O)c1ccc(-c2ccnc(Nc3ccc(N4CCOCC4)cc3)n2)cc1	4.69 µM (active)
CN(C)CCCN=c1c2ccccc2n(C)c2[nH]c(=O)n(C)c(=O)c12	2.96 µM (active)
O=C(Nc1nc2cccc(-c3ccc(CN4CCS(=O)(=O)CC4)cc3)n2n1)C1CC1	5.26 µM (active)
O=C(CCCCCCC(=O)Nc1ccc([C@H]2O[C@@H](CSc3nc(-c4ccccc4)c(-c4ccccc4)o3)C[C@@H](c3ccc(CO)cc3)O2)cc1)NO	8.33 µM (active)
CCN1CCN(CC(=O)Nc2ccc(-c3cccc4c(=O)cc(N5CCOCC5)oc34)c3sc4ccccc4c23)CC1	0.59 µM (active)
NCC(=O)Nc1ccc(-n2nc(C(F)(F)F)cc2-c2ccc3c(ccc4ccccc43)c2)cc1	0.0372 µM (active)
NC1(Cc2ccc(Cl)cc2)CCN(c2ncnc3[nH]ccc23)CC1	3.32 µM (active)
Cn1c2ccccc2c2c3c(c4c5ccccc5n(CCC#N)c4c21)CNC3=O	0.148 µM (active)
Cc1cn2c(-c3cn[nH]c3)cnc2c(Nc2ccc(C(=O)N3CCNCC3)cc2F)n1	1.66 µM (active)
Nc1nccc(Oc2ccc(NC(=O)c3c[nH]cc(-c4ccc(F)cc4)c3=O)cc2F)c1Cl	2.35 µM (active)
NC(=O)c1c(OCc2c(F)cc(Br)cc2F)nsc1NC(=O)NCCCCN1CCCC1	16.6 µM (active)
CC(=O)c1c(C)c2cnc(Nc3ccc(N4CCNCC4)cn3)nc2n(C2CCCC2)c1=O	20.9 µM (active)
COC(=O)C1=C(C)NC(C)=C(C(=O)OCCN2CCN(C(c3ccccc3)c3ccccc3)CC2)C1c1cccc([N+](=O)[O-])c1 (centres undefined)	6.68 µM (active)
CC1(O)CC(c2nc(-c3ccc4ccc(-c5ccccc5)nc4c3)c3c(N)nccn23)C1 (centres undefined)	0.0418 µM (active)
CN(C1CCc2c(c3ccccc3n2CC(=O)O)C1)S(=O)(=O)c1ccc(F)cc1 (centres undefined)	0.935 µM (active)
COC(=O)Nc1ccc(-c2nc(N3CCOCC3)c3cnn(C4CCN(Cc5cccnc5)CC4)c3n2)cc1	0.0469 µM (active)
Cc1cc(Nc2ncnc3ccc(-c4ccc(CNCCS(C)(=O)=O)o4)cc23)ccc1Oc1ccn2ncnc2c1	4.18 µM (active)
O=C(O)C1(Cc2cccc(Nc3nccs3)n2)CCC(Oc2cccc(Cl)c2F)CC1 (centres undefined)	1.66 µM (active)
O=C(O)c1ccc2cc(-c3ccc(O)c(C45CC6CC(CC(C6)C4)C5)c3)ccc2c1	0.372 µM (active)
COc1cc(-c2nn(C3CCC(N4CCN(C(C)=O)CC4)CC3)c3ncnc(N)c23)ccc1NC(=O)c1cc2ccccc2n1C (centres undefined)	0.743 µM (active)
Cc1cc(CN2CCN(c3c(Br)cnc4nc(-c5ccc(N6CCN(C)CC6)cc5)[nH]c34)CC2)no1	1.18 µM (active)
Nc1cccc(-c2cc3c(Oc4cccc(O)c4)ncnc3[nH]2)c1	1.05 µM (active)
COc1cc(C(=O)N2CCC(N3CCN(C)CC3)CC2)ccc1Nc1ncc2c(n1)N(C)c1ccccc1C(=O)N2C	10.5 µM (active)
COc1cccc(-c2ccc(NC(=O)C3=C(C(=O)O)CCC3)c(F)c2)c1	1.32 µM (active)

Test: qHTS of pediatric cancer cell lines to identify multiple opportunities for drug repurposing: Primary screen for BT-37 cells (AID 1347094);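 as to activity change, negative = cytotoxic: plate controls were DMSO for no effect and bortezomib for full effect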
Conditions: BT-37 viability, CellTiter-Glo luminescence, 48 h; series mostly up to 57.3 µM; activity change, negative = cytotoxic: at the top concentration
In short: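 Plated cells (500-1,000 per well, growth media) were allowed to settle for 5 hours, treated with compound dilutions for 48 hours, then lysed with CellTiter-Glo for 15 min at room temperature before luminescence reading.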

Structure (SMILES)	Potency	activity change, negative = cytotoxic
CC(C)=CCCC(C)=CCCC(C)=CCSc1ccccc1C(=O)O	7.69 µM (active)	–
Fc1cc(-c2cccc3ncc(-c4cnn(C5CCNCC5)c4)nc23)cc(F)c1CN1CCOCC1	24.3 µM (active)	–
COC(=O)[C@]12CCC(C)(C)C[C@@H]1[C@@H]1C(=O)C=C3[C@@]4(C)C=C(C#N)C(=O)C(C)(C)[C@@H]4CC[C@@]3(C)[C@]1(C)CC2	0.685 µM (active)	–
N#CCNC(=O)c1ccc(-c2ccnc(Nc3ccc(N4CCOCC4)cc3)n2)cc1	21.7 µM (active)	–
CN(C)CCCN=c1c2ccccc2n(C)c2[nH]c(=O)n(C)c(=O)c12	4.85 µM (active)	–
Cn1c(=O)n(-c2ccc(C(C)(C)C#N)cc2)c2c3cc(-c4cnc5ccccc5c4)ccc3ncc21	0.0544 µM (active)	–
COc1cc2c(Oc3ccc4[nH]c(C)cc4c3F)ncnc2cc1OCCCN1CCCC1	24.3 µM (active)	–
O=C(Nc1nc2cccc(-c3ccc(CN4CCS(=O)(=O)CC4)cc3)n2n1)C1CC1	19.3 µM (active)	–
O=C(CCCCCCC(=O)Nc1ccc([C@H]2O[C@@H](CSc3nc(-c4ccccc4)c(-c4ccccc4)o3)C[C@@H](c3ccc(CO)cc3)O2)cc1)NO	15.3 µM (active)	–
CCN1CCN(CC(=O)Nc2ccc(-c3cccc4c(=O)cc(N5CCOCC5)oc34)c3sc4ccccc4c23)CC1	4.85 µM (active)	–
NCC(=O)Nc1ccc(-n2nc(C(F)(F)F)cc2-c2ccc3c(ccc4ccccc43)c2)cc1	24.3 µM (active)	–
Cn1c2ccccc2c2c3c(c4c5ccccc5n(CCC#N)c4c21)CNC3=O	7.69 µM (active)	–
COCCOc1ccc2c(c1)ncn2-c1ccc2cccc(N3CCC(N)CC3)c2n1	24.3 µM (active)	–
Cc1cn2c(-c3cn[nH]c3)cnc2c(Nc2ccc(C(=O)N3CCNCC3)cc2F)n1	17.2 µM (active)	–
Nc1nccc(Oc2ccc(NC(=O)c3c[nH]cc(-c4ccc(F)cc4)c3=O)cc2F)c1Cl	2.17 µM (active)	–
NC(=O)c1c(OCc2c(F)cc(Br)cc2F)nsc1NC(=O)NCCCCN1CCCC1	24.3 µM (active)	–
CC(=O)c1c(C)c2cnc(Nc3ccc(N4CCNCC4)cn3)nc2n(C2CCCC2)c1=O	24.3 µM (active)	–
CC1(O)CC(c2nc(-c3ccc4ccc(-c5ccccc5)nc4c3)c3c(N)nccn23)C1 (centres undefined)	19.3 µM (active)	–
C=CC(=O)Nc1cccc(Oc2nc(Nc3ccc(N4CCN(C)CC4)cc3OC)ncc2Cl)c1	27.3 µM (active)	–
COC(=O)Nc1ccc(-c2nc(N3CCOCC3)c3cnn(C4CCN(Cc5cccnc5)CC4)c3n2)cc1	0.544 µM (active)	–
Cc1cc(Nc2ncnc3ccc(-c4ccc(CNCCS(C)(=O)=O)o4)cc23)ccc1Oc1ccn2ncnc2c1	6.11 µM (active)	–
O=C(O)C1(Cc2cccc(Nc3nccs3)n2)CCC(Oc2cccc(Cl)c2F)CC1 (centres undefined)	–	-14.2%
O=C(O)c1ccc2cc(-c3ccc(O)c(C45CC6CC(CC(C6)C4)C5)c3)ccc2c1	0.863 µM (active)	–
COc1cc(C(=O)N2CCC(N3CCN(C)CC3)CC2)ccc1Nc1ncc2c(n1)N(C)c1ccccc1C(=O)N2C	15.3 µM (active)	–
COc1cccc(-c2ccc(NC(=O)C3=C(C(=O)O)CCC3)c(F)c2)c1	19.3 µM (active)	–
